PubChem BioAssay
Records with an inconclusive call do not appear. Active and inactive are the calls of the source.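 Rule for the calls, unless noted: active = viability increase at or above a cutoff of the median across tested compounds plus 3 SD (cut at about 8.5% in these data, passing the limit was not always enough); inconclusive = some gains above the cutoff, reason not given; inactive = the rest.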

Experiment: doxorubicin toxicity protection in MRP-1 cells – H69AR cells, CellTiter-Glo, duplicate, MRP-1 activator project, pilot screen (AID 807);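 note: compound pretreatment 18-22 h then 72 h combined with doxorubicin; 0% = doxorubicin alone and 100% = vehicle without doxorubicin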
Conditions: H69AR viability with doxorubicin, CellTiter-Glo luminescence; at 10 µM; hits give high values
With `COCCNC(=O)c1cc(-c2cccs2)on1` the viability increase was -7.54% (inactive).
In the case of `CC(C)c1nnc(NC(=O)C2CCCCC2)s1`, the viability increase is reported as -0.65% (inactive).
In the case of `Cc1nc2ccc(S(=O)(=O)NC(C(=O)Nc3nccs3)C(C)C)cc2s1` (stereo not given), the viability increase is reported as -1.85% (inactive).
In the case of `O=C(Cn1c(=O)[nH]c2ccsc2c1=O)NC1CCCCCC1`, the viability increase is reported as 1.49% (inactive).
In the case of `CCCCN(C)Cc1c(O)ccc2c(-c3ccccc3)cc(=O)oc12`, the viability increase is reported as -2.64% (inactive).
In the case of `O=C(CN1CCN(Cc2ccccc2F)C1=O)NCc1cccnc1`, the viability increase is reported as -1.65% (inactive).
In the case of `O=c1c2ccccc2nc2n1CCN2`, the viability increase is reported as 0.22% (inactive).
For `O=C(CSc1nnc(Cn2c(=O)sc3ccccc32)n1-c1ccccc1)Nc1nccs1`, the viability increase was -3.44% (inactive).
For `Cc1ccc(-n2nc(C)c3cc(C(=O)O)sc32)cc1`, the viability increase was -2.19% (inactive).
In the case of `CCOC(=O)c1oc2c(CN3CCN(C)CC3)c(O)ccc2c(=O)c1-c1ccccc1OC`, the viability increase is reported as -1.3% (inactive).
With `CCCCn1c(NCc2ccccc2O)nc2ccccc21` the viability increase was -5.25% (inactive).
For `Cc1cc2ncc(-c3ccc(Cl)cc3)c(N)n2n1`, the viability increase was -4.85% (inactive).
In the case of `CC1(C(=O)NC2CCCCC2)CCC(=O)N1Cc1cccs1` (stereo not given), the viability increase is reported as -0.4% (inactive).
With `CCc1cc(=O)n2[nH]c(C)c(-c3ccccc3OC)c2n1` the viability increase was -3.04% (inactive).
With `Cc1nnc(SCCn2c(N3CCC(Cc4ccccc4)CC3)nc3c2c(=O)[nH]c(=O)n3C)s1` the viability increase was -4.95% (inactive).
With `O=C(C1CCCN(S(=O)(=O)c2cccnc2)C1)N1CCn2c1nc1ccccc12` (stereo not given) the viability increase was 0.72% (inactive).
For `CCOC(=O)c1ccc(NC(=O)Cn2cc3c(n2)CCC(C)C3)cc1` (stereo not given), the viability increase was 0.35% (inactive).
For `Cc1cc(C)cc(N(CC(=O)Nc2cccc(C)n2)S(=O)(=O)c2c(C)noc2C)c1`, the viability increase was -4.06% (inactive).
In the case of `COc1ccc(-c2nnc(SCC(=O)N3CCOCC3)o2)cc1OC`, the viability increase is reported as -1.32% (inactive).
With `Cc1c(C(=O)OCc2ccccc2)[nH]c2c1C(=O)CC(c1ccco1)C2` (stereo not given) the viability increase was -4.85% (inactive).
With `CCCn1cc(SCC(N)=O)c2ccccc21` the viability increase was -1.96% (inactive).
With `CC1CCCCN1CCNC(=O)C1CCN(S(=O)(=O)c2cccc3cccnc23)CC1` (stereo not given) the viability increase was -3.57% (inactive).
In the case of `Cc1onc(-c2ccccc2Cl)c1C(=O)N1CCc2ccccc21`, the viability increase is reported as -3.41% (inactive).
With `O=C(c1ccc(CNc2c(N3CCCC3)c(=O)c2=O)cc1)N1CCc2ccccc2C1` the viability increase was -0.78% (inactive).
With `Cc1cccc(-n2ncc3c(NCc4cccnc4)ncnc32)c1` the viability increase was -0.52% (inactive).
For `COc1cccc2cc(C(=O)OC3CCN(C)CC3)c(=O)oc12`, the viability increase was -3.68% (inactive).
In the case of `CCOc1ccccc1NC(=O)CC1Nc2cc(C)c(C)cc2NC1=O` (stereo not given), the viability increase is reported as -5.9% (inactive).
For `COC(=O)C(C)Sc1nnc2n(-c3cccc(C)c3)c(=O)c3c4c(sc3n12)CCCC4` (stereo not given), the viability increase was -1.93% (inactive).
For `Cc1c(NC(=O)C2CCCCN2S(=O)(=O)c2ccc(Cl)cc2)c(=O)n(-c2ccccc2)n1C` (stereo not given), the viability increase was -1.13% (inactive).
With `CCC(=O)c1cc(F)c(N2CCN(C(=O)c3ccco3)CC2)cc1C` the viability increase was -0.95% (inactive).
With `Cc1cccc(C2CC(c3ccccc3)Nc3nc(N)nn32)c1` (stereo not given) the viability increase was -0.5% (inactive).
With `Cc1ccc(C)c(NC(=O)CSc2nnc(-c3ccccc3)o2)c1` the viability increase was 1.83% (inactive).
For `CCCCN(CC)CCNC(=O)c1cc2c(C)nc3ccccc3c2o1`, the viability increase was -3.49% (inactive).
For `O=C(Nc1ccccc1)C1=C(O)CC(c2ccoc2)CC1=Nc1ccccc1` (stereo not given), the viability increase was -4.69% (inactive).
In the case of `COc1ccc(OCc2nc(C#N)c(N3CCN(c4ccc(OC)cc4)CC3)o2)cc1`, the viability increase is reported as 9.38% (active).
In the case of `CCOc1cccc(OCCCCn2ccnc2)c1`, the viability increase is reported as -0.4% (inactive).
In the case of `COc1ccc(OC)c(C2CC(=O)NC(SC)=C2C#N)c1` (stereo not given), the viability increase is reported as 0.31% (inactive).
In the case of `Cc1cc(NC(=O)c2cccc(S(=O)(=O)N3CC(c4ccccc4)CC3=O)c2)no1` (stereo not given), the viability increase is reported as 1.83% (inactive).
In the case of `O=C(Cn1nc(Cc2ccncc2)c2ccccc2c1=O)N1CCN(C(=O)c2ccco2)CC1`, the viability increase is reported as -1.96% (inactive).
With `COC(=O)c1sc(NC(=O)COc2ccccc2OC)nc1C` the viability increase was -1.51% (inactive).

Experiment: viability of HCT116 without oncogenic beta-catenin – human colon tumor cells, pilot screen (AID 823;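 active = cell viability at or below a set limit in both duplicate runs, the limit being the all-compound median minus 4 SD, cut at about 23% in these data, passing the limit was not always enough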;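 note: 0% = wells killed by 20 µM Hyamine and 100% = untreated DMSO cell wells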)
Conditions: HCT116 beta-catenin knockout viability, CellTiter-Glo, 60 h; at 10 µM; hits give low values
In the case of `COCCNC(=O)c1cc(-c2cccs2)on1`, the viability is reported as 67.3% (inactive).
In the case of `CC(C)c1nnc(NC(=O)C2CCCCC2)s1`, the viability is reported as 99.7% (inactive).
In the case of `Cc1nc2ccc(S(=O)(=O)NC(C(=O)Nc3nccs3)C(C)C)cc2s1` (stereo not given), the viability is reported as 101% (inactive).
For `O=C(Cn1c(=O)[nH]c2ccsc2c1=O)NC1CCCCCC1`, the viability was 106% (inactive).
For `CCCCN(C)Cc1c(O)ccc2c(-c3ccccc3)cc(=O)oc12`, the viability was 91% (inactive).
In the case of `O=C(CN1CCN(Cc2ccccc2F)C1=O)NCc1cccnc1`, the viability is reported as 100% (inactive).
With `O=c1c2ccccc2nc2n1CCN2` the viability was 101% (inactive).
For `O=C(CSc1nnc(Cn2c(=O)sc3ccccc32)n1-c1ccccc1)Nc1nccs1`, the viability was 89.5% (inactive).
With `Cc1ccc(-n2nc(C)c3cc(C(=O)O)sc32)cc1` the viability was 93.1% (inactive).
With `CCOC(=O)c1oc2c(CN3CCN(C)CC3)c(O)ccc2c(=O)c1-c1ccccc1OC` the viability was 103% (inactive).
With `CCCCn1c(NCc2ccccc2O)nc2ccccc21` the viability was 79.7% (inactive).
For `Cc1cc2ncc(-c3ccc(Cl)cc3)c(N)n2n1`, the viability was 88% (inactive).
In the case of `CC1(C(=O)NC2CCCCC2)CCC(=O)N1Cc1cccs1` (stereo not given), the viability is reported as 102% (inactive).
With `CCc1cc(=O)n2[nH]c(C)c(-c3ccccc3OC)c2n1` the viability was 98.6% (inactive).
With `Cc1nnc(SCCn2c(N3CCC(Cc4ccccc4)CC3)nc3c2c(=O)[nH]c(=O)n3C)s1` the viability was 78.6% (inactive).
With `O=C(C1CCCN(S(=O)(=O)c2cccnc2)C1)N1CCn2c1nc1ccccc12` (stereo not given) the viability was 101% (inactive).
With `CCOC(=O)c1ccc(NC(=O)Cn2cc3c(n2)CCC(C)C3)cc1` (stereo not given) the viability was 102% (inactive).
For `Cc1cc(C)cc(N(CC(=O)Nc2cccc(C)n2)S(=O)(=O)c2c(C)noc2C)c1`, the viability was 73.4% (inactive).
With `COc1ccc(-c2nnc(SCC(=O)N3CCOCC3)o2)cc1OC` the viability was 103% (inactive).
In the case of `Cc1c(C(=O)OCc2ccccc2)[nH]c2c1C(=O)CC(c1ccco1)C2` (stereo not given), the viability is reported as 16.3% (active).
For `CCCn1cc(SCC(N)=O)c2ccccc21`, the viability was 100% (inactive).
In the case of `CC1CCCCN1CCNC(=O)C1CCN(S(=O)(=O)c2cccc3cccnc23)CC1` (stereo not given), the viability is reported as 101% (inactive).
With `Cc1onc(-c2ccccc2Cl)c1C(=O)N1CCc2ccccc21` the viability was 82.8% (inactive).
With `O=C(c1ccc(CNc2c(N3CCCC3)c(=O)c2=O)cc1)N1CCc2ccccc2C1` the viability was 92.6% (inactive).
In the case of `Cc1cccc(-n2ncc3c(NCc4cccnc4)ncnc32)c1`, the viability is reported as 89.4% (inactive).
In the case of `COc1cccc2cc(C(=O)OC3CCN(C)CC3)c(=O)oc12`, the viability is reported as 104% (inactive).
For `CCOc1ccccc1NC(=O)CC1Nc2cc(C)c(C)cc2NC1=O` (stereo not given), the viability was 77.5% (inactive).
In the case of `COC(=O)C(C)Sc1nnc2n(-c3cccc(C)c3)c(=O)c3c4c(sc3n12)CCCC4` (stereo not given), the viability is reported as 89.5% (inactive).
In the case of `Cc1c(NC(=O)C2CCCCN2S(=O)(=O)c2ccc(Cl)cc2)c(=O)n(-c2ccccc2)n1C` (stereo not given), the viability is reported as 96.9% (inactive).
For `CCC(=O)c1cc(F)c(N2CCN(C(=O)c3ccco3)CC2)cc1C`, the viability was 97.9% (inactive).
With `Cc1cccc(C2CC(c3ccccc3)Nc3nc(N)nn32)c1` (stereo not given) the viability was 99.8% (inactive).
With `Cc1ccc(C)c(NC(=O)CSc2nnc(-c3ccccc3)o2)c1` the viability was 95.9% (inactive).
For `CCCCN(CC)CCNC(=O)c1cc2c(C)nc3ccccc3c2o1`, the viability was 75% (inactive).
For `O=C(Nc1ccccc1)C1=C(O)CC(c2ccoc2)CC1=Nc1ccccc1` (stereo not given), the viability was 69.6% (inactive).
In the case of `COc1ccc(OCc2nc(C#N)c(N3CCN(c4ccc(OC)cc4)CC3)o2)cc1`, the viability is reported as 72.5% (inactive).
In the case of `CCOc1cccc(OCCCCn2ccnc2)c1`, the viability is reported as 49% (inactive).
With `COc1ccc(OC)c(C2CC(=O)NC(SC)=C2C#N)c1` (stereo not given) the viability was 104% (inactive).
With `Cc1cc(NC(=O)c2cccc(S(=O)(=O)N3CC(c4ccccc4)CC3=O)c2)no1` (stereo not given) the viability was 96.8% (inactive).
For `O=C(Cn1nc(Cc2ccncc2)c2ccccc2c1=O)N1CCN(C(=O)c2ccco2)CC1`, the viability was 106% (inactive).
In the case of `COC(=O)c1sc(NC(=O)COc2ccccc2OC)nc1C`, the viability is reported as 102% (inactive).
